Results on 61 molecules are retold here after PubChem BioAssay AID504332 (National Center for Advancing Translational Sciences (NCATS), 2011).

Several values for one entry are separate records, joined by “and”; a condition that tells them apart may be missing. Equal entries are not always repeated. Out of some 350,000 compounds screened, about 31,000 (8.9%) were called active. Entries that show only a call come without a potency. Not shown: some 15% with an inconclusive outcome. The sample holds actives, similar compounds and a random draw of the others, so the mix is not that of the screen. Calls come from the whole dose curve; as a rule, active = well fitted inhibition curve with a large enough effect; inconclusive = small, poorly fitted or top-dose-only effect; inactive = no such curve, though single readings can be large or run the other way. More than one record can exist for a structure, and the calls need not agree.
Potency is the fitted concentration of half-maximal effect.

Sequence of Histone-lysine N-methyltransferase EHMT2 (Homo sapiens) (Q96KQ7 913-1193 limits assumed): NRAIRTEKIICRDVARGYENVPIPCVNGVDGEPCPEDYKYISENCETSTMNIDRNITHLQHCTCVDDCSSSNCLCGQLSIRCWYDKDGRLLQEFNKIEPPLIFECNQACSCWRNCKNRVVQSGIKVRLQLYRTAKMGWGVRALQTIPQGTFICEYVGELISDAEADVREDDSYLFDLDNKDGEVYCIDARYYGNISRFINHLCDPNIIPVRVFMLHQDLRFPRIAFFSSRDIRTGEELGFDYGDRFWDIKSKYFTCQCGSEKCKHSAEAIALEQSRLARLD

The target in this assay is Histone-lysine N-methyltransferase EHMT2 (Homo sapiens) (UniProt Q96KQ7). The assay can be described thus: qHTS Assay for Inhibitors of Histone Lysine Methyltransferase G9a. Note: nearly all actives have a fitted effect of over 75% in size. Particulars: G9a H3K9 monomethylation, AlphaScreen, 2 h; series mostly up to 102 µM. In outline:
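Readings reflect AlphaScreen signal from monomethyl-H3K9 antibody detection. HMT at 20 nM; substrate b-H3K9 500 nM; cofactor SAM 20 uM; 2 h RT reaction; compounds tested as titrations in qHTS with 15 min preincubation.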
As for `O=C(COC(=O)c1ccccc1)Nc1ccc(Cl)cc1C(=O)c1ccccc1`, the activity, negative = inhibition entry is “inactive”.
`c1ccc(CCNC2CCCCCC2)cc1`: the Potency was 7.08 µM (active).
Regarding `CNP1(NC)=Nc2nn(-c3ccccc3)c(N)c2C(c2ccccc2)=N1`, the activity, negative = inhibition entry was “inactive”.
For `Fc1ccc(N2CCN(Cc3ccc4c(c3)OCO4)CC2)cc1`, the Potency was 8.91 µM (active).
The same measure, in the same setting: under `CC(=O)c1c(O)c(C)c(O)c(Cc2c(O)c3c(c(C(=O)/C=C/c4ccccc4)c2O)OC(C)(C)C=C3)c1O` stands 14.1 µM (active) and 2.12 µM (active).
For the molecule `COC1=C[C@@H]2[C@@H]3Cc4ccc(OC)c(O)c4[C@]2(CCN3C)CC1=O`, the activity, negative = inhibition result was “inactive”.
With `O=S(=O)(Nc1ccc2[nH]ncc2c1)c1ccccc1Cl`, the Potency is 22.4 µM (active).
On to `C=CCN(CC=C)C(=O)Nc1ccc(OCC)cc1`, for which the activity, negative = inhibition entry was “inactive”.
In the case of `O=C(COc1ccc2ccccc2c1)N1CCN(Cc2ccncc2)CC1`, the Potency was 6.31 µM (active).
With `O=C1N=c2ccccc2=C/C1=C\c1c(O)[nH]c(=S)[nH]c1=O`, the Potency is 25.1 µM (active).
For the molecule `O=c1[nH]c(=O)n(CCc2ccc(F)cc2)c(O)c1/C=N/N1CCCCC1`, the activity, negative = inhibition entry was “inactive”.
On to `O=[N+]([O-])c1ccc(C2C3C(c4ccccc4)=NC4(CCCCC4)N32)cc1` (stereo unspecified), for which the activity, negative = inhibition entry was “inactive”.
On to `CCOC(=O)c1c(N)n(Cc2ccccc2)c2nc3ccccc3nc12`, for which the activity, negative = inhibition result is “inactive”.
As to `CN(C)C(=O)Oc1cc(OC(=O)N(C)C)cc(C(O)CNC(C)(C)C)c1` (stereo unspecified), the activity, negative = inhibition result was “inactive”.
Turning to `O=C(N/N=C/c1c(O)n(Cc2ccccc2)c(=O)[nH]c1=O)c1ccccc1`, the activity, negative = inhibition entry was “inactive”.
On the same count and under the same terms, the entry for `Cc1nc2nc(C)c(CCC(=O)N3CCC4(CC3)OCCO4)c(C)n2n1` is “inactive”; for `COc1ccc(CCn2c(O)c(C=NC3CC3)c(=O)[nH]c2=O)cc1OC` it is “inactive”.
On the same count and under the same terms, the entry for `Cc1ccccc1NC(=O)COC(=O)c1cc(C)n(C2CC2)c1C` is “inactive”.
Consider `COc1ccc(-c2nc(CS(=O)CC(=O)N3CCC4(CC3)OCCO4)c(C)o2)cc1` (stereo unspecified), for which the activity, negative = inhibition is -4.28% [at 12.7 µM] (inactive).
Take `CN[C@@H]1C[C@H]2O[C@@](C)([C@@H]1OC)n1c3ccccc3c3c4c(c5c6ccccc6n2c5c31)C(=O)NC4`: the activity, negative = inhibition result is “inactive”.
Consider `CCOP(=O)(OCC)C(O)c1ccc(OC)cc1OC` (stereo unspecified), for which the activity, negative = inhibition was 7.49% [at 59 µM] (inactive).
Turning to `C=CCN1CCC2(C)c3cc(O)ccc3CC1[C@@H]2C` (stereo partly specified), the activity, negative = inhibition was 35.6% [at 59 µM] (inactive).
Consider `COc1cc(C(c2c(O)c3ccccc3oc2=O)c2c(C)n(C)n(-c3ccccc3)c2=O)ccc1O` (stereo unspecified), for which the Potency is 44.7 µM (active).
With `Cc1cc2ccccn2c1C(C[N+](=O)[O-])c1c(F)cccc1Cl` (stereo unspecified), the Potency is 44.7 µM (active).
With `COc1ccc(C(=O)C2CN(C)CC2C(=O)c2ccc(OC)cc2)cc1` (stereo unspecified), the activity, negative = inhibition result was “inactive”.
On the same count and under the same terms, the entry for `Cc1ccc(-n2c(-c3ccc([N+](=O)[O-])cc3)nc3ccccc3c2=O)cc1` is “inactive”; for `Cc1cccc(-n2c(C)nc3cc(C(=O)N4CCC5(CC4)OCCO5)ccc32)c1` it is “inactive”.
For `O=C1NC(=O)N(Cc2ccco2)C(=O)/C1=C\c1ccc(-c2ccc(F)cc2)o1`, the Potency was 12.6 µM (active).
For the molecule `C[N+]12CN3CN(CN(C3)C1)C2`, the Potency was 1.12 µM (active).
Regarding `c1ccc2sc(SNC3CCCCC3)nc2c1`, the Potency is 1.78 µM (active).
Consider `O=C(CCCn1c(=O)[nH]c2cc(Cl)ccc2c1=O)N1CCC2(CC1)OCCO2`, for which the activity, negative = inhibition result was “inactive”.
Still for that read-out and setting: under `CC(C)c1c(CN(C)C(C)Cc2ccccc2)n(C)n(-c2ccccc2)c1=O` (stereo unspecified) stands 6.73% [at 59 µM] (inactive); under `NCC(O)c1ccc(O)cc1` (stereo unspecified), -5.15% [at 2.33 µM] (inactive) and 25.4% [at 12.7 µM] (inactive); under `Cc1ccc(C2CN(C)CC2C(=O)c2ccc(F)cc2)cc1` (stereo unspecified), “inactive”.
Turning to `CN(C)C(=O)Oc1ccc(NC(=O)N2CCOCC2)cc1`, the activity, negative = inhibition result was “inactive”.
On the same count and under the same terms, the entry for `CN(C)c1ccc(/C=C2\CC3C4CC=C5CC(O)CCC5(C)C4CCC3(C)C2=O)cc1` (stereo unspecified) is “inactive”; for `CC[N+]1(C)CCCC(OC(=O)C(O)(c2ccccc2)c2ccccc2)C1` (stereo unspecified) it is “inactive”.
As for `CN1CCN(Cc2ccccc2C(F)(F)F)CC1`, the activity, negative = inhibition was -12.5% [at 59 µM] (inactive).
Take `CNC(=S)N/N=C1\C2CN3CCN(C2)CC1(c1ccccc1)C3`: the activity, negative = inhibition was 29.9% [at 59 µM] (inactive).
For the molecule `CNC(=O)N(C)c1nnc(C(C)(C)C)s1`, the activity, negative = inhibition was -1.28% [at 12.7 µM] (inactive).
`CCOc1ccc(C2SCC(=O)Nc3c2c(C)nn3C2CCOC(C)(C)C2)cc1` (stereo unspecified): the activity, negative = inhibition entry is “inactive”.
Regarding `O=C(Nc1ccc(Cl)cc1C(=O)c1ccccc1)c1cc(Cl)cc(Cl)c1`, the activity, negative = inhibition was -10.5% [at 59 µM] (inactive).
With `CC(=O)Nc1ccccc1C(=O)OCC(=O)c1cccc2ccccc12`, the activity, negative = inhibition result is “inactive”.
For the molecule `CCOC(=O)c1ncn2c1[C@@H]1CCCN1C(=O)c1cc(OC)ccc1-2`, the activity, negative = inhibition result is “inactive”.
Still for that read-out and setting: the entry for `O=C(N/N=C/c1c(O)n(C2CC2)c(=S)[nH]c1=O)c1ccccc1` is “inactive”; for `CCOC(=O)C1SC2(C(F)(F)C(F)F)CC1(O)c1c(c(OC)c3occc3c1OC)O2` (stereo unspecified) it is -5.46% [at 59 µM] (inactive).
As for `CC12CN3CC(C)(CN(C1)C3c1cccs1)C2` (stereo unspecified), the activity, negative = inhibition result was “inactive”.
Same read-out and setting: the entry for `Cn1c(C(=O)N2CCC(C(=O)N3CCC4(CC3)OCCO4)CC2)cc2sccc21` is “inactive”.
In the case of `COc1ccc(-n2c(O)c(C(C)=Nc3ccc4c(c3)CCC4)c(=O)[nH]c2=O)cc1`, the activity, negative = inhibition entry was “inactive”.
Still for that read-out and setting: the entry for `O=c1c2ccccc2nc(/C=C/c2ccc(F)cc2)n1-c1ccccc1O` is “inactive”.
Regarding `C[N+]1(C)CCOC(O)(c2ccc(-c3ccc(C4(O)C[N+](C)(C)CCO4)cc3)cc2)C1` (stereo unspecified), the Potency result is “inactive and 50.1 µM (active) and 20 µM (active)”.
As for `O=C(CN1CCCC1=O)NCCc1ccccc1`, the activity, negative = inhibition is 27.1% [at 12.7 µM] (inactive).
Same read-out and setting: under `NC(=O)Cn1cc(C(=O)c2ccccc2F)c2ccccc21` stands “inactive”; under `CC(Cc1cccs1)NCc1ccc(Cl)cc1` (stereo unspecified), “inactive”.
With `Cc1cccc(NC(=O)OC2CN3CCC2CC3)c1` (stereo unspecified), the activity, negative = inhibition result was “inactive”.
Same read-out and setting: the entry for `O=C(NC(c1ccc(Cl)cc1)P(=O)(Oc1ccccc1)Oc1ccccc1)OCc1ccccc1` (stereo unspecified) is “inactive”.
Still for that read-out and setting: the figure for `O=c1c2ccccc2nc(-c2ccco2)n1-c1ccc(Br)cn1` is 11% [at 59 µM] (inactive); for `C/C=C/CC1(CC)C(=O)NC(=S)NC1=O` it is “inactive”.
As for `COC(=O)C1=C(c2c(C)noc2C)C[C@@H]2CC[C@H]1N2C(=O)NCc1ccc2c(c1)OCO2`, the activity, negative = inhibition was -4.27% [at 0.501 µM] (inactive).
Same read-out and setting: under `c1ccc(N2CC[C@@]3(CCCNC3)C2)nc1` stands -39.9% [at 12.7 µM] (inactive).
Still for that read-out and setting: under `COc1ccccc1-c1[se]c2ccccc2c1I` stands 71.9% [at 59 µM] (inactive).
